Reference: PubChem BioAssay AID686979 (National Center for Advancing Translational Sciences (NCATS), 2013)
Several values for one entry are separate records, joined by “and”; a condition that tells them apart may be missing. Equal entries are not always repeated. The whole screen tested about 420,000 compounds, of which about 50,000 (12%) were called active. Where a call stands in place of a potency, no number is given. Inconclusive results (about 26%) are left out. Calls come from the whole dose curve; as a rule, active = well fitted inhibition curve with a large enough effect; inconclusive = small, poorly fitted or top-dose-only effect; inactive = flat fitted curve, though single readings scatter. This excerpt belongs to a sample that is enriched for actives.

Assay: qHTS for Inhibitors of human tyrosyl-DNA phosphodiesterase 1 (TDP1): qHTS in cells in presence of CPT; note: nearly all actives have a fitted effect of over 55% in size
Conditions: chicken DT40 Tdp1-/-;hTDP1 cells + 20 nM CPT, ATP luminescence, 48 h; series mostly up to 46.2 µM
How it was run: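 Chicken DT40 Tdp1-/- cells complemented with human TDP1, 400 cells/well, exposed to compounds plus 20 nM camptothecin for at least 48 h at 37 C; viability read as ATP content by CellTiter-Glo luminescence.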
Potency is the fitted concentration of half-maximal effect.

| SMILES | Potency |
| --- | --- |
| COc1ccc(CCNC(=O)c2ccc(CS(=O)(=O)c3ccc(Br)cc3)o2)cc1OC | 20.6 µM (active) |
| CN(Cc1ccccc1Cl)C(=O)C1CCC(=O)N(CCc2cccc(F)c2)C1 (stereo not given) | inactive |
| COc1cccc(CCNC(=O)c2cccc(NC(=O)C3=C(C)OCCS3)c2)c1 | 23.1 µM (active) |
| CCc1noc(C)c1C(=O)N1CCCSC1=Nc1ccccc1OC | inactive |
| Cc1oc2cc3oc(=O)ccc3cc2c1C | inactive |
| COc1cc(C(=O)N2CCOCC2)cc(OC)c1OC | inactive |
| COc1cccc(NC(=O)Cn2c3ccc(F)cc3c3nc4n(c(=O)c32)CCS4)c1 | inactive |
| COc1ccc2ccccc2c1/C=N/NC(=O)c1cc(C)[nH]n1 | 8.2 µM (active) |
| O=C(NCCCN1CCOCC1)c1ccccc1NS(=O)(=O)c1ccc(F)cc1 | inactive |
| O=S(=O)(c1cc(Cl)ccc1Cl)N1CCN(Cc2ccco2)CC1 | inactive |
| COc1ccc2c(c1)c(C(=O)N/N=C/c1cccs1)c(C)n2C | 9.2 µM (active) |
| CC1(C)CC(=O)c2cnc3nc4ccccc4n3c2C1 | inactive |
| COc1ccc(C(=O)CSc2nnc(NC(=O)C3CC(=O)N(c4cccc(OC)c4)C3)s2)cc1 (stereo not given) | inactive |
| CC1CCCN(S(=O)(=O)c2ccc(-c3ccc(=O)[nH]n3)o2)C1 (stereo not given) | inactive |
| CCN(CC)S(=O)(=O)c1ccc2c(c1)nc(CN(C)C(=O)Nc1ccc(Cl)cc1)n2C | 18.4 µM (active) |
| COC(=O)c1ccccc1NC(=O)C1CC(=O)N(c2ccc(OC)cc2)C1 (stereo not given) | inactive |
| CCOc1cc(N2CCOCC2)c(OCC)cc1NC(=O)c1ccc(C)s1 | 9.2 µM (active) |
| CCOc1ccc(CCNC(=O)CSc2cc(=O)n(C)c3ccc(Cl)cc23)cc1OCC | 18.4 µM (active) |
| CCC(C)c1ccc(NC(=S)NCc2ccccn2)cc1 (stereo not given) | inactive |
| CCc1nc(SCC(=O)Nc2ccccc2OC)n[nH]1 | inactive |
| CN(CCO)S(=O)(=O)c1ccc2c(c1)C(=O)c1cc(S(=O)(=O)N(C)CCO)ccc1-2 | inactive |
| COc1cc(OC)cc(C(=O)NNC(=O)CNC(=O)c2ccc(Br)o2)c1 | inactive |

| SMILES | Potency |
| --- | --- |
| CC(C)S(=O)(=O)c1oc(-c2ccc(F)cc2)nc1S(=O)(=O)c1ccc(F)cc1 | 0.291 µM (active) |
| CCOC(=O)c1c(C)oc2nc(C)nc(Nc3ccc(CC)cc3)c12 | inactive |
| C=CCNC(=S)N/N=C/c1ccc(OCc2ccccc2)cc1 | inactive |
| Cc1cc(C)nc(SCc2cn3c(C)cc(C)nc3n2)n1 | inactive |
| CN(C)S(=O)(=O)c1cccc(NC(=O)COC(=O)/C=C/c2cccs2)c1 | inactive |
| COc1ccccc1-n1c(C)nc2cc(C(=O)NCc3ccc4c(c3)OCO4)ccc21 | inactive |
| O=C(COC(=O)c1ccccn1)Nc1cccc2ccccc12 | inactive |
| O=C(Nn1cnc2ccccc2c1=O)c1ccccc1 | inactive |
| O=C(CSc1nnc2c(n1)[nH]c1ccccc12)NC1CCCCC1 | inactive |
| Cc1ccc(NS(=O)(=O)c2ccc(C(=O)NCCCN3CCOCC3)cc2)cc1 | inactive |
| COc1ccc(CCNC(=O)CCc2c(C)nc3c(c(C)nn3-c3ccc(C)c(C)c3)c2C)c(OC)c1OC | inactive |
| O=C1C(=O)N(CC2COc3ccccc3O2)c2ccccc21 (stereo not given) | 1.64 µM (active) |
| CCc1ccc(CN(C)C(=O)CCc2nnc(-c3ccc(-c4ccccc4)cc3)o2)nc1 | 18.4 µM (active) |
| COc1ccccc1S(=O)(=O)c1c(C)cc(C)[nH]c1=O | inactive |
| CC(=O)Nc1ccc(C(=O)N(C2=NC(C)CS2)c2ccc(Cl)cc2)cc1 (stereo not given) | inactive |
| CC(NC(=O)c1ccccc1SCC(=O)N1CCCC1)c1ccccc1 (stereo not given) | inactive |
| Cc1ccc(C(=O)Nc2ccc(C(=O)O)cc2)cc1S(=O)(=O)Nc1ccccc1 | inactive |
| COC(=O)c1ccc(Cc2ccccc2)o1 | inactive |
| O=C(C1CCC1)N1CCN(S(=O)(=O)c2ccc([N+](=O)[O-])cc2)CC1 | inactive |
| CC(Cc1cccs1)NC(=O)NC1CCCCC1 (stereo not given) | inactive |
| O=C(c1ccco1)N1CCC2(CC1)CCN(c1ncccn1)CC2 | inactive |
| COCC1CCCN(Cc2nc(-c3ccc4c(c3)OCO4)no2)C1 (stereo not given) | inactive |

| SMILES | Potency |
| --- | --- |
| O=C(O)C1CCCN1S(=O)(=O)c1ccc(Br)cc1 (stereo not given) | inactive |
| Cc1c(Cl)cccc1NC(=O)CCS(=O)(=O)c1ccc2c(c1)oc(=O)n2C | inactive |
| CCOC(=O)c1oc2ccc(S(=O)(=O)n3nc(-c4ccccc4OC)cc3N)cc2c1C | 18.4 µM (active) |
| O=C(Cc1csc(Nc2nc(=S)[nH]c3ccccc23)n1)NCCCN1CCN(c2cccc(Cl)c2)CC1 | 16.4 µM (active) |
| O=C(NNC(=O)c1ccc2ccccc2c1)c1ccc(Cl)cc1 | inactive |
| Nc1nc(SCC(=O)NCCN2CCOCC2)nc2sc3c(c12)CCC3 | inactive |
| COc1ccccc1NC(=O)c1ccc2nc(N3C(=O)CCC3=O)sc2c1 | inactive |
| O=[N+]([O-])c1ccccc1/C=C/CN1CCCC(CO)C1 (stereo not given) | inactive |
| CCOC(=O)c1c(/N=C/c2cc(C)ccc2O)sc2c1CCC2 | inactive |
| CC(=O)N1CCCc2cc(S(=O)(=O)N3CCCC(C(=O)N4CCN(c5cccc(Cl)c5)CC4)C3)ccc21 (stereo not given) | 2.31 µM (active) and 8.2 µM (active) |
| C=CCn1c(SCC(=O)CC(=O)OCC)nc2cc(C(=O)N3CCC(C(N)=O)CC3)ccc2c1=O | inactive |
| CC1=NNC(=O)C1Cc1c(Cl)cccc1Cl (stereo not given) | inactive |
| COc1ccc(CNC(=O)Cn2nnc(-c3ccccc3F)n2)cc1 | inactive |
| CCC(CC)C(=O)N1CC(=O)Nc2ccc(Br)cc2C1c1ccccc1 (stereo not given) | 23.1 µM (active) |
| CCCC(C)C(=O)Nc1ccc(NC(C)=O)cc1 (stereo not given) | inactive |
| O=C(N/N=C/c1cc2c(cc1Br)OCO2)C1COc2ccccc2O1 (stereo not given) | inactive |
| COc1ccccc1NC(=O)CSc1nnc(Cc2cccn2C)n1-c1ccc(F)cc1 | inactive |
| COc1ccc(NC(=O)NCc2ccc3c(c2)OCO3)c(OC)c1 | inactive |
| O=C(c1ccc(F)cc1)N1CCC(C(=O)N2CCN(S(=O)(=O)c3ccccc3Br)CC2)CC1 | inactive |
| Cc1cc(NC(=O)CCC(=O)N(c2cccc(F)c2)C(C(=O)NC2CCCC2)c2ccncc2)no1 (stereo not given) | inactive |
| CCc1ccccc1NC(=O)CCOc1ccccc1 | inactive |
